Screening data: PubChem, National Center for Advancing Translational Sciences (NCATS)
NPC1 promoter act: qHTS Assay for NPC1 Promoter Activators | Potency, µM (highest dose often 9.22 µM), for inactives: at the top dose activation, most hits filed as activators | Huh7 NPC1 promoter luciferase reporter, 24 h | AID 485313, 2010 | 320,000 tested, 2.4% active; further: % of control where 0% means no effect; nearly all actives have a fitted effect of over 60% in size
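Stable NPC1-promoter luciferase Huh7 line; cpd (DMSO) 24 h, 37 °C, 5% CO2; Amplite luciferase reagent 10 min RT; luminescence readout. qHTS format.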
FLuc modulator: qHTS profiling assay for firefly luciferase inhibitor/activator using purifed enzyme and Km concentrations of substrates (counterscreen for miR-21 project). Potency, µM (top dose mostly 57.5 µM), without a hit: top-dose activity change, negative = inhibition, most hits filed as inhibitors. 360,000 tested, 6.9% active. purified FLuc, Km substrates, luminescence inhibition;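 further: plate controls were vehicle for no effect and reference inhibitor for full effect; nearly all actives have a fitted effect of over 55% in size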
Target sequence (P08659 whole entry, looked up): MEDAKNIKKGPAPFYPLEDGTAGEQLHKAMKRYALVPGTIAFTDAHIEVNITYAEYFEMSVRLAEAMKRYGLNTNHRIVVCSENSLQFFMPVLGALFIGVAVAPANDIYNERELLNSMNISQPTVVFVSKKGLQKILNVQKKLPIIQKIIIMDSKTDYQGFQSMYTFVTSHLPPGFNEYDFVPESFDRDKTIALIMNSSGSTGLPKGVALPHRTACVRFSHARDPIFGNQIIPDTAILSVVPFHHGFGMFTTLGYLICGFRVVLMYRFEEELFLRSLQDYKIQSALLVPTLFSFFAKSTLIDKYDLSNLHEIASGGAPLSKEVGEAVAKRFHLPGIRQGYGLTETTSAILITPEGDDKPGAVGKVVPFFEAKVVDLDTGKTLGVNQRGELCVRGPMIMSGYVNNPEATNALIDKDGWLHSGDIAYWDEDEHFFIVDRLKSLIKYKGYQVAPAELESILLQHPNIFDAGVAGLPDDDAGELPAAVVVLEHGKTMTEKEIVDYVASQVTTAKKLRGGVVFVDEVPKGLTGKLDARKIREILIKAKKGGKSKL
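Purified P. pyralis luciferase, 10 nM final, with Km-level 10 uM D-luciferin and 10 uM ATP in 50 mM Tris acetate pH 7.5, 10 mM Mg acetate, 0.01% Tween-20, 0.05% BSA; 6-point qHTS titration about 60 µM downward; luminescence read.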
SMN2 splice enh: qHTS Assay for Enhancers of SMN2 Splice Variant Expression | AID 1458, 2008 | Potency, µM (titrated, usually from 46.1 µM), inactives show at the highest dose activity change, positive = activation, actives largely listed as activators | HEK293 SMN2-luciferase splicing reporter, luminescence, 30-36 h | 210,000 tested, 2.8% active; further: % of control where 0% means no effect; nearly all actives have a fitted effect of over 55% in size
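HEK293 cells carry an SMN2 […]–luciferase reporter in which exon 7 inclusion puts luciferase in frame. Cells were plated 10-12 h before compound addition, then incubated 30-36 h at 37C. ONE-Glo luminescence was read; sodium butyrate at 4.5 mM final served as control.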
Rab9 prom act: qHTS Assay for Rab9 Promoter Activators. 320,000 tested, 2.8% active. Huh7 Rab9 promoter-luciferase reporter, luminescence, 24 h. Potency, µM (doses to about 9.22 µM), for inactives: at the top dose activation, negative = inhibition, hits mostly activators; further: % of control where 0% means no effect; nearly all actives have a fitted effect of over 60% in size
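Promoter activation is measured as luciferase luminescence in Huh7 cells stably transfected with a Rab9 promoter–luciferase construct, following 24 h compound exposure at 37 °C and 10 min reagent incubation at ambient temperature.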
ELG1 genotoxic: qHTS screen for small molecules that induce genotoxicity in human embryonic kidney (HEK293T) cells expressing luciferase-tagged ELG1; Potency, µM (titrated, usually from 46 µM), for the others: top-dose activity change, positive = activation, most hits filed as activators; HEK293T ELG1-luciferase reporter, luminescence, 16 h; AID 504466, 2011; 330,000 tested, 1.3% active; further: % of control where 0% means no effect; nearly all actives have a fitted effect of over 60% in size
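Reporter readout depends on ELG1 protein level, which increases with genetic stress. After 16 hr compound exposure at 37 °C, luciferase activity was quantified using ONE-Glo.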
ELG1 repair inh: qHTS screen for small molecules that inhibit ELG1-dependent DNA repair in human embryonic kidney (HEK293T) cells expressing luciferase-tagged ELG1 | HEK293T ELG1-luciferase reporter, luminescence, 16 h; DNA damage induced by 5-fluorouridine | AID 504467, 2011 | Potency, µM (series often up to 46.1 µM), inactives show at the highest dose activity change, negative = inhibition, most hits filed as inhibitors | 330,000 tested, 2.3% active; further: on the % scale 0 is the no-effect control and ±100 the full control effect; nearly all actives have a fitted effect of over 55% in size
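Cells (2,000 per well) received 5-fluorouridine plus test compound or DMSO and were incubated 16 hr at 37 °C, 5% CO2. Luciferase activity was read by luminescence 30 min after ONE-Glo addition; signal suppression marked inhibition of damage-induced ELG1 function.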
An asterisk follows results filed as active. An excerpt weighted towards active compounds, which were near 9.2% of everything screened. The call rests on the fitted dose curve; in most records, active means well fitted curve in the direction sought with a large enough effect; inconclusive means small, poorly fitted or top-dose-only effect, or another doubt; inactive means no such curve, though single readings can be large; an effect the other way counts as inactive or inconclusive. Potency means the concentration at half of the fitted maximal effect.

Screening CC1(C)CCC[C@@]2(C)C1CC[C@@](C)(O)[C@@H]2CC[C@@](C)(O)C1CO1 (stereo not given in full) returned SMN2 splice enh 14%.
Screening COc1ccc(CC(=O)O/N=C(\N)c2ccccn2)cc1 returned NPC1 promoter act 10%, FLuc modulator 12µM*, Rab9 prom act 18%, ELG1 genotoxic inconclusive and ELG1 repair inh inconclusive.
`NCCc1nnc(SCc2ccccc2F)o1` gave NPC1 promoter act 2%, FLuc modulator 2%, SMN2 splice enh -2%, Rab9 prom act 0%, ELG1 genotoxic 1% and ELG1 repair inh 9%.
For COc1ccc(Cn2c(=O)[nH]c3cc(C(=O)N4CCN(c5ccccc5OC)CC4)ccc3c2=O)cc1 the results were NPC1 promoter act -17%, FLuc modulator 0%, Rab9 prom act -3%, ELG1 genotoxic -28% and ELG1 repair inh 21µM*.
Screening C=CCn1cccc(C(=O)Nc2cc(OC)cc(OC)c2)c1=O returned NPC1 promoter act 5%, FLuc modulator inconclusive, SMN2 splice enh 19%, Rab9 prom act 26%, ELG1 genotoxic 5% and ELG1 repair inh 11%.
Screening Cc1ccc2c(CC(=O)Nc3ccc(S(=O)(=O)N4CCCCC4C)cc3)coc2c1 (stereo not given) returned FLuc modulator -7% and SMN2 splice enh -3%.
`NC(=O)c1ccccc1NC(=O)CN1CCCCCC1` gave NPC1 promoter act 18%, FLuc modulator 4%, Rab9 prom act 0%, ELG1 genotoxic -6% and ELG1 repair inh 8%.
Cc1ccc(S(=O)Cc2nc(-c3ccc(C(=O)NC(C)c4ccccc4)cc3)oc2C)cc1 (stereo not given) was read as FLuc modulator -6%.
Screening Cc1ccccc1NC(=O)CCNS(=O)(=O)c1cccc2nsnc12 returned NPC1 promoter act 1%, FLuc modulator -1%, Rab9 prom act 0%, ELG1 genotoxic 0% and ELG1 repair inh 0%.
Screening COc1ccc(Cl)cc1NC(=O)c1cc2ccccn2n1 returned FLuc modulator -2%.
Screening CC1CCCCC1NC(=O)c1ccc(NC2=NC3CS(=O)(=O)CC3S2)cc1 (stereo not given) returned NPC1 promoter act 1%, FLuc modulator 0%, Rab9 prom act 0%, ELG1 genotoxic 0% and ELG1 repair inh -3%.
For COC(=O)c1ccc(NC(=O)Nc2ccc3c(c2)OCO3)cc1 the results were NPC1 promoter act inconclusive, FLuc modulator 6.7µM*, Rab9 prom act inconclusive, ELG1 genotoxic inconclusive and ELG1 repair inh inconclusive.
`Cc1ccc(-c2nc3cc(C(C)C)ccc3o2)cc1NC(=O)c1cc2ccccc2o1` gave FLuc modulator 2.4µM* and SMN2 splice enh -8%.
Screening Cc1cc(C=C2C(=O)c3ccccc3C2=O)c(C)n1-c1ccc(Cl)cc1 returned NPC1 promoter act 8%, FLuc modulator 0.67µM*, SMN2 splice enh -60%, Rab9 prom act 3%, ELG1 genotoxic 4.6µM* and ELG1 repair inh inconclusive.
`CCN1CCN(C(=S)Nc2sc(C)c(-c3ccccc3)c2C(=O)OC)CC1` gave NPC1 promoter act -3%, FLuc modulator -3%, Rab9 prom act -6%, ELG1 genotoxic -7% and ELG1 repair inh 16µM*.
For CCC1=C(OC(=O)N(CC)CC)N2C(=O)OC(=NCCOC)[C@]2(C)[C@H]2C1=CC[C@H]1C(=O)NC(=O)[C@H]12 the results were SMN2 splice enh -11%.
For NC(=O)Nc1ccc(C(=O)OCC(=O)Nc2cccc(S(=O)(=O)NC3=NCCCCC3)c2)cc1 the results were NPC1 promoter act 3%, FLuc modulator -10%, Rab9 prom act 1%, ELG1 genotoxic 2% and ELG1 repair inh 9%.
CN(C)C(=O)/C=C\c1cn(-c2ccccc2)nc1-c1ccc2c(c1)OCCO2 was read as NPC1 promoter act -6%, FLuc modulator -12%, SMN2 splice enh -22%, Rab9 prom act -11%, ELG1 genotoxic -13% and ELG1 repair inh 16µM*.
Screening CN1C(=O)c2cccc(NCCCN3C(=O)c4ccccc4C3=O)c2C1=O returned NPC1 promoter act 0%, FLuc modulator 0%, SMN2 splice enh 8%, Rab9 prom act -2%, ELG1 genotoxic 4% and ELG1 repair inh 8%.
N#Cc1ccccc1NC(=O)CSc1nccn1CCc1ccccc1 was read as NPC1 promoter act inconclusive, FLuc modulator 21µM*, SMN2 splice enh inconclusive, Rab9 prom act inconclusive, ELG1 genotoxic 21µM* and ELG1 repair inh inconclusive.
`Fc1cccc(Cl)c1CN1CCN(c2nc3ccccc3s2)CC1` gave NPC1 promoter act 2.5µM*, FLuc modulator 5.4µM*, Rab9 prom act 2.5µM*, ELG1 genotoxic 15µM* and ELG1 repair inh inconclusive.
Cc1cc(C)c(OCCOCCn2c(-c3ccc(Cl)cc3)nc3ccccc3c2=O)c(C)c1 was read as FLuc modulator -3% and SMN2 splice enh 1%.
Cc1ccc2nc(SCc3nc4ccccc4c(=O)[nH]3)[nH]c2c1 was read as NPC1 promoter act inconclusive, FLuc modulator 9.5µM*, SMN2 splice enh 22µM*, Rab9 prom act 2.8µM*, ELG1 genotoxic 18% and ELG1 repair inh inconclusive.
For O=C(CNCC1CCCO1)Nc1ccc([N+](=O)[O-])cc1C(=O)Nc1ccccc1F (stereo not given) the results were NPC1 promoter act 0%, FLuc modulator 1%, SMN2 splice enh 17%, Rab9 prom act -1%, ELG1 genotoxic -15% and ELG1 repair inh inconclusive.
For Cc1c(Cc2ccccc2)c(=O)oc2cc(OC(=O)c3ccccc3)ccc12 the results were NPC1 promoter act -5%, FLuc modulator inconclusive, SMN2 splice enh -11%, Rab9 prom act -3%, ELG1 genotoxic 5% and ELG1 repair inh 1%.
`COc1ccc(Cc2nnc(Cl)c3ccccc23)cc1OC` gave NPC1 promoter act -6%, FLuc modulator 5%, Rab9 prom act 5%, ELG1 genotoxic 14% and ELG1 repair inh inconclusive.
Screening COc1cccc(Nc2nc(-c3cccc(N4C(=O)c5ccccc5C4=O)c3)cs2)c1 returned NPC1 promoter act 13%, FLuc modulator 2.4µM*, SMN2 splice enh 21%, Rab9 prom act 7%, ELG1 genotoxic 8% and ELG1 repair inh 1%.
